This passage reports activation, outcome and potentiation, percent of control results from PubChem BioAssay.

Active and inactive are the calls of the source.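 How the source made its calls, unless noted: active means membrane potential signal rise above negative control mean plus 3 SD in both duplicates, also active in the earlier TRPC4 screen; inactive means the rest.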

Short transient receptor potential channel 6 (Mus musculus), sequence (Q61143 whole entry, looked up): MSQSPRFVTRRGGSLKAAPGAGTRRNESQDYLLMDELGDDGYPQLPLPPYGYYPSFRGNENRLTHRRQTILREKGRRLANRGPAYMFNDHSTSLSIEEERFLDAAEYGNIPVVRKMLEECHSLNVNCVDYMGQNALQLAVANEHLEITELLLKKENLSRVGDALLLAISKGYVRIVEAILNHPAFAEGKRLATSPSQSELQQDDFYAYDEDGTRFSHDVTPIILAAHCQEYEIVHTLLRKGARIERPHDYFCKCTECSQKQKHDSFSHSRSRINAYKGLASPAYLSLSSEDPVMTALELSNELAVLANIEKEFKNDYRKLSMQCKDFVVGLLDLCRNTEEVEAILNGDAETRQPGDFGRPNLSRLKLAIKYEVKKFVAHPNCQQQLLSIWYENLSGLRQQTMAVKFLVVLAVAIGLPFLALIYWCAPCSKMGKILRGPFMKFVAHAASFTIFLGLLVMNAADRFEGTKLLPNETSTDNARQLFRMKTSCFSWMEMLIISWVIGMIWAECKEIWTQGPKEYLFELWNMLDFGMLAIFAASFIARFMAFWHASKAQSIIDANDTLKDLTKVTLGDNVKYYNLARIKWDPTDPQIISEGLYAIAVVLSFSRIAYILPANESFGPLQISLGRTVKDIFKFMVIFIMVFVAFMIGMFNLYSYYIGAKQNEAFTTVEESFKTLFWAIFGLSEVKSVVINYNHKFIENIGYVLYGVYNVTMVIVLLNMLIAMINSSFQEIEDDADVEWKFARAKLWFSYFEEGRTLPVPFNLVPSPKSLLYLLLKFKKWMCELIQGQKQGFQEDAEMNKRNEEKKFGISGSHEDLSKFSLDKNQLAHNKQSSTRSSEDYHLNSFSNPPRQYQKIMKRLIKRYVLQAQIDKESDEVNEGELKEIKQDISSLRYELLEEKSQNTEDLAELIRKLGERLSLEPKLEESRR

The first test addresses Short transient receptor potential channel 6 (Mus musculus) (UniProt Q61143). The test can be described thus: TRPC6 opening by TRPC4 activator hits – cell-based, HEK293, membrane potential dye, duplicate, selectivity assay for TRPC4 activator project, confirmation (AID 434950).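 On activation: 0% = buffer only wells and 100% = acetylcholine maximal-effect wells.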 The following applies: HEK293 TRPC6, membrane potential fluorescence, at 10 µM; activation: stronger effect = higher value; outcome: activation.
Turning to `Cc1cc(-c2ccc(C)c(S(=O)(=O)NCCCN(Cc3ccccc3)C(C)C)c2)on1`, the activation was 44.5% (active).
Same read-out and setting: under `CCc1nc(NCCc2ccccn2)c2nnn(Cc3ccccc3F)c2n1` stands 49% (active).
With `Cc1sc2ncnc(NCC(C)(C)N3CCOCC3)c2c1C`, the compound was classed as inactive.
Regarding `Cc1ccc(N2CCN(c3ccc(NCc4nc5ccccc5n4C)cc3)CC2)cc1`, the outcome was inactive.
On to `COc1ccc(C(CNC(=O)CN2C(=O)NC3(CCCC3)C2=O)N(C)C)cc1` (stereo not given), for which the compound was classed as inactive.
As to `Cc1cccc(NC(=S)NCC(c2cccnc2)N(C)C)c1C` (stereo not given), the outcome was inactive.
Turning to `Cc1ccccc1OCC(=O)NNC(=S)NC(=O)c1ccco1`, the activation is 31.5% (active).
Consider `Cc1ccc(Sc2cc(C(=O)NCCN(C)C)c3ccccc3n2)cc1`, for which the call was inactive.
For the compound `O=C(O)c1ccc(-c2ccc(/C=c3/sc4nc5ccccc5n4c3=O)o2)cc1Cl`, the activation is 218% (active).
On to `Cc1ccccc1C(=O)NNC(=S)NC(=O)c1ccccc1`, for which the activation was 43.5% (active).
Turning to `CN(C)C(CNC(=O)c1ccc2ccccc2n1)c1ccccc1` (stereo not given), the activation is 54% (active).
As to `Cc1cc(NC(=O)CN2CCc3ccccc3C2)nc2c1c(=O)oc1ccccc12`, the outcome was inactive.
In the case of `Cn1c(CN2CCN(c3cccc(Cl)c3)CC2)nc2ccccc21`, the activation was 49% (active).
Still for that read-out and setting: under `CN(C)C(CNC(=O)c1cnc(Cl)c(Cl)c1)c1ccccc1` (stereo not given) stands 30.5% (active); under `Cc1ccc(Cl)cc1NC(=O)CNCC(c1ccccc1)N(C)C` (stereo not given), 47.5% (active).
Regarding `CN(C)CCCN(C(=O)c1ccc(S(=O)(=O)N2CCOCC2)cc1)c1nc2ccc(F)cc2s1`, the result was inactive.
For the compound `CN(C)CCN(C(=O)c1cccc2ccccc12)c1nc2cc3c(cc2s1)OCO3`, the result was inactive.
Turning to `Cc1ccc2c(C)c(C(=O)N(Cc3cccs3)C3CCS(=O)(=O)C3)oc2c1` (stereo not given), the activation is 34.5% (active).
Regarding `CCN1CCN(c2c(Cl)cccc2NC(=O)c2ccc3nsnc3c2)CC1`, the result was inactive.
With `O=C(C1CCCN(Cc2ccncc2)C1)N1CCc2ccccc2C1` (stereo not given), the activation is 27.5% (active).
As to `CCN(c1ccccc1)S(=O)(=O)c1ccc(C(=O)N(CCCN(C)C)c2nc3cc4c(cc3s2)OCO4)cc1`, the outcome was inactive.
As to `CC1CCCN(CCCNC(=O)c2ccc3c(c2)N(Cc2ccccc2F)C(=O)c2ccccc2S3(=O)=O)C1` (stereo not given), the call was inactive.
Take `O=C(Nc1nnc(-c2ccccc2Cl)o1)c1nc2ccccc2s1`: the compound was called inactive.
`COc1ccc(C(=O)NC(=S)NNC(=O)CCc2ccccc2)cc1`: the activation was 25% (active).
As to `Cc1cc(-c2nn(-c3ccccc3F)cc2CNCCc2cnc[nH]2)c(C)s1`, the compound was classed as inactive.
With `Cc1ccc(C(=O)NC(=S)NNC(=O)c2ccccc2)cc1`, the activation is 31.5% (active).
Consider `Cc1csc2c(N3CCN(C(=O)NC(C)(C)C)CC3)ncnc12`, for which the compound was called inactive.
`COC(=O)[C@@]1(Cc2ccc(F)cc2)[C@H]2c3cc(C(=O)N(C)C)n(CCc4ccccn4)c3C[C@H]2CN1C(=O)c1ccccc1`: the activation was 54% (active).
On to `CN(CCc1ccccn1)C(=O)CC1C(=O)NCCN1Cc1ccccc1C(F)(F)F` (stereo not given), for which the compound was called inactive.
Consider `COc1cc(/C=C/C(=O)c2ccc3c(c2)OCO3)cc(Cl)c1O`, for which the activation is 427% (active).
As for `CCn1c(N2CCN(C(=O)Nc3ccc(F)cc3)CC2)nc2ccccc21`, the activation was 41% (active).
Consider `O=S(=O)(c1ccccc1)c1nnn2c1nc(NC1CCN(Cc3ccccc3)CC1)c1cc(Cl)ccc12`, for which the outcome was inactive.
Consider `CCOC(=O)c1oc2ccc(OC)cc2c1NC(=O)CN1CCN(C)CC1`, for which the activation was 32% (active).
Same read-out and setting: under `C=CCn1c(CCNC(=O)C(C)(C)C)nc2ccccc21` stands 37% (active).
On to `CCOC(=O)C1(CCOc2ccccc2)CCN(Cc2ccc3c(c2)OCCO3)CC1`, for which the activation was 74.5% (active).
Regarding `Cc1cc(C)n(-c2nc(SCCN(C)C)c3c4c(sc3n2)CCCC4)n1`, the result was inactive.
For the compound `COc1cc(OC)cc(C(=O)NC2CCCN(Cc3ccc(Cl)cc3)C2)c1` (stereo not given), the activation was 44.5% (active).
Take `CN(C)C(CNC(=O)CCc1c[nH]c2ccccc12)c1ccccc1` (stereo not given): the activation was 26% (active).
For `CCCCN(CC)CCCNC(=O)Cn1nc(Cc2ccncc2)c2ccccc2c1=O`, the activation is 31.5% (active).
For the compound `COC(=O)C1=C(C)N(Cc2ccccc2)C(=NCCc2ccccn2)N[C@H]1c1cccc(F)c1`, the activation is 77% (active).

The next test has the same target. Briefly: positive modulators of mouse TRPC6 channel – HEK293 cells, membrane potential dye, duplicate, selectivity assay for TRPC4 potentiator project, confirmation (AID 434952;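 active means compound raising the membrane signal above positive-control mean plus 3 SD in both repeats, and a primary screen hit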). Conditions: HEK293 TRPC6, membrane potential dye fluorescence, at 10 µM, maximal acetylcholine added after compound; stronger effect = higher value.
As to `Cc1cc(-c2ccc(C)c(S(=O)(=O)NCCCN(Cc3ccccc3)C(C)C)c2)on1`, the result was inactive.
Same read-out and setting: with `CCc1nc(NCCc2ccccn2)c2nnn(Cc3ccccc3F)c2n1` the entry was “inactive”; with `Cc1sc2ncnc(NCC(C)(C)N3CCOCC3)c2c1C`, “inactive”.
For `Cc1ccc(N2CCN(c3ccc(NCc4nc5ccccc5n4C)cc3)CC2)cc1`, the result was inactive.
For the compound `COc1ccc(C(CNC(=O)CN2C(=O)NC3(CCCC3)C2=O)N(C)C)cc1` (stereo not given), the outcome was inactive.
For `Cc1cccc(NC(=S)NCC(c2cccnc2)N(C)C)c1C` (stereo not given), the result was inactive.
For the compound `Cc1ccccc1OCC(=O)NNC(=S)NC(=O)c1ccco1`, the outcome was inactive.
With `Cc1ccc(Sc2cc(C(=O)NCCN(C)C)c3ccccc3n2)cc1`, the result was inactive.
With `O=C(O)c1ccc(-c2ccc(/C=c3/sc4nc5ccccc5n4c3=O)o2)cc1Cl`, the potentiation, percent of control was 166% (active).
With `Cc1ccccc1C(=O)NNC(=S)NC(=O)c1ccccc1`, the outcome was inactive.
Still for that read-out and setting: with `CN(C)C(CNC(=O)c1ccc2ccccc2n1)c1ccccc1` (stereo not given) the entry was “inactive”.
Take `Cc1cc(NC(=O)CN2CCc3ccccc3C2)nc2c1c(=O)oc1ccccc12`: the result was inactive.
Consider `Cn1c(CN2CCN(c3cccc(Cl)c3)CC2)nc2ccccc21`, for which the outcome was inactive.
The same measure, in the same setting: with `CN(C)C(CNC(=O)c1cnc(Cl)c(Cl)c1)c1ccccc1` (stereo not given) the entry was “inactive”.
On to `Cc1ccc(Cl)cc1NC(=O)CNCC(c1ccccc1)N(C)C` (stereo not given), for which the result was inactive.
`CN(C)CCCN(C(=O)c1ccc(S(=O)(=O)N2CCOCC2)cc1)c1nc2ccc(F)cc2s1`: the outcome was inactive.
The same measure, in the same setting: under `CN(C)CCN(C(=O)c1cccc2ccccc12)c1nc2cc3c(cc2s1)OCO3` stands “inactive”.
Same read-out and setting: under `Cc1ccc2c(C)c(C(=O)N(Cc3cccs3)C3CCS(=O)(=O)C3)oc2c1` (stereo not given) stands “inactive”; under `CCN1CCN(c2c(Cl)cccc2NC(=O)c2ccc3nsnc3c2)CC1`, “inactive”; under `O=C(C1CCCN(Cc2ccncc2)C1)N1CCc2ccccc2C1` (stereo not given), “inactive”.
Turning to `CCN(c1ccccc1)S(=O)(=O)c1ccc(C(=O)N(CCCN(C)C)c2nc3cc4c(cc3s2)OCO4)cc1`, the outcome was inactive.
In the case of `CC1CCCN(CCCNC(=O)c2ccc3c(c2)N(Cc2ccccc2F)C(=O)c2ccccc2S3(=O)=O)C1` (stereo not given), the outcome was inactive.
Same read-out and setting: under `O=C(Nc1nnc(-c2ccccc2Cl)o1)c1nc2ccccc2s1` stands “inactive”; under `COc1ccc(C(=O)NC(=S)NNC(=O)CCc2ccccc2)cc1`, “inactive”.
`Cc1cc(-c2nn(-c3ccccc3F)cc2CNCCc2cnc[nH]2)c(C)s1`: the outcome was inactive.
Regarding `Cc1ccc(C(=O)NC(=S)NNC(=O)c2ccccc2)cc1`, the outcome was inactive.
For `Cc1csc2c(N3CCN(C(=O)NC(C)(C)C)CC3)ncnc12`, the result was inactive.
On the same count and under the same terms, with `COC(=O)[C@@]1(Cc2ccc(F)cc2)[C@H]2c3cc(C(=O)N(C)C)n(CCc4ccccn4)c3C[C@H]2CN1C(=O)c1ccccc1` the entry was “inactive”; with `CN(CCc1ccccn1)C(=O)CC1C(=O)NCCN1Cc1ccccc1C(F)(F)F` (stereo not given), “inactive”; with `COc1cc(/C=C/C(=O)c2ccc3c(c2)OCO3)cc(Cl)c1O`, “inactive”.
As to `CCn1c(N2CCN(C(=O)Nc3ccc(F)cc3)CC2)nc2ccccc21`, the outcome was inactive.
Regarding `O=S(=O)(c1ccccc1)c1nnn2c1nc(NC1CCN(Cc3ccccc3)CC1)c1cc(Cl)ccc12`, the result was inactive.
As to `CCOC(=O)c1oc2ccc(OC)cc2c1NC(=O)CN1CCN(C)CC1`, the outcome was inactive.
In the case of `C=CCn1c(CCNC(=O)C(C)(C)C)nc2ccccc21`, the outcome was inactive.
In the case of `CCOC(=O)C1(CCOc2ccccc2)CCN(Cc2ccc3c(c2)OCCO3)CC1`, the outcome was inactive.
Same read-out and setting: under `Cc1cc(C)n(-c2nc(SCCN(C)C)c3c4c(sc3n2)CCCC4)n1` stands “inactive”.
As to `COc1cc(OC)cc(C(=O)NC2CCCN(Cc3ccc(Cl)cc3)C2)c1` (stereo not given), the result was inactive.
Still for that read-out and setting: under `CN(C)C(CNC(=O)CCc1c[nH]c2ccccc12)c1ccccc1` (stereo not given) stands “inactive”.
For `CCCCN(CC)CCCNC(=O)Cn1nc(Cc2ccncc2)c2ccccc2c1=O`, the outcome was inactive.
For `COC(=O)C1=C(C)N(Cc2ccccc2)C(=NCCc2ccccn2)N[C@H]1c1cccc(F)c1`, the result was inactive.
